Screening results as filed in PubChem BioAssay.
RGS12 GoLoco inh = blocks human Gai1 binding to RGS12 GoLoco peptide, red readout. Gai1:RGS12 GoLoco peptide FP, rhodamine, 10 min. Potency, µM (series often up to 61.6 µM), usual class: inhibitors. actives 0.44% (n = 230,000). AID 880; active = well fitted inhibition curve with a large enough effect, not every such curve was filed as active; inactive = no such curve, though single readings can be large or run the other way; also: nearly all actives have a fitted effect of over 30% in size
Tau ThT inhib = inhibitors of human tau fibril formation, thioflavin T binding | P10636 | recombinant tau K18 P301L, heparin-induced fibrillization, ThT fluorescence | Potency, µM (top dose mostly 57.4 µM), actives largely listed as inhibitors | actives 2.1% (n = 270,000); also: nearly all actives have a fitted effect of over 55% in size
Target sequence (P10636 561-689 P618L limits assumed): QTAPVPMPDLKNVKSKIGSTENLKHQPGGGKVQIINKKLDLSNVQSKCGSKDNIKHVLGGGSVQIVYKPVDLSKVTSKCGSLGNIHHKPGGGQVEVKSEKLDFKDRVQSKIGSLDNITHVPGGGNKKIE
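Aggregation was driven by heparin (20 uM final) acting on recombinant tau […] bearing P301L in 100 mM sodium acetate pH 7; fibrils were detected with Thioflavin T.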
Tau fluor counter = counter-screen for tau fibril formation inhibitors; actives 0.93% (n = 280,000); tau K18 P301L (four-repeat tau fragment) Alexa594 fluorescence, heparin fibrillization; Potency, µM (series often up to 57.7 µM); also: nearly all actives have a fitted effect of over 55% in size
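Human K18 P301L tau (15 uM unlabeled plus 0.24 uM Alexa 594-labeled, final) in 100 mM sodium acetate pH 7 was mixed with compound and 20 uM heparin and incubated 6 hr at 37 C.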
KDM4E inh = JMJD2E (human) inhibition; B2RXH2; JMJD2E catalytic domain, FDH-coupled NADH fluorescence (FDH is formaldehyde dehydrogenase); Potency, µM (titrated, usually from 57.1 µM), most hits filed as inhibitors; actives 1.6% (n = 230,000); active = well fitted inhibition curve with a large enough effect, not every such curve was filed as active; inconclusive = small, poorly fitted or top-dose-only effect, or another doubt; inactive = no such curve, though single readings can be large or run the other way; also: nearly all actives have a fitted effect of over 50% in size
Target sequence (B2RXH2 1-337 limits assumed): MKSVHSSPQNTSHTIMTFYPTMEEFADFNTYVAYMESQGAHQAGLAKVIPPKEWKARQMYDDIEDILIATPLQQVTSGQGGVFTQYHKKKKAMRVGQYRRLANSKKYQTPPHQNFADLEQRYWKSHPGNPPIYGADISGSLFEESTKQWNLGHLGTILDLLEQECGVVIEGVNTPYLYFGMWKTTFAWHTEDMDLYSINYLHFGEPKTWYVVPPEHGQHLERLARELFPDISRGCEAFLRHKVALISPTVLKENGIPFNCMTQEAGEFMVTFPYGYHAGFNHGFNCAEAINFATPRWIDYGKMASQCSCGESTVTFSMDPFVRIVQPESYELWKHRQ
Tau FP inhib = blocks human tau fibril formation measured by polarization | actives 0.39% (n = 280,000) | AID 1468 | K18 P301L tau heparin fibrillization, Alexa594 FP, 6 h | Potency, µM (highest dose often 57.7 µM), hits mostly inhibitors | P10636; also: nearly all actives have a fitted effect of over 55% in size
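Human K18 P301L fragment (15 uM unlabeled plus 0.24 uM Alexa 594-labeled) in 100 mM sodium acetate pH 7 with compound, aggregation induced by 20 uM heparin for 6 hr at 37 C. ThT (30 uM) added for 1 hr, then Alexa 594 FP read.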
Numbers stand for hits; ! = not active in a repeat; [ ] = remark or other dose. Shown are actives, neighbours in structure and some others; about 3.4% of the full set was active somewhere. Unless noted, calls follow the shape of the dose curve; as a rule, active = well fitted curve in the direction sought with a large enough effect; inconclusive = small, poorly fitted or top-dose-only effect, or another doubt; inactive = no such curve, though single readings can be large; an effect the other way counts as inactive or inconclusive.

Screening CCOC(=O)C1=C(C)N(c2ccc(C)cc2)C(=O)/C1=C\c1cccs1 returned RGS12 GoLoco inh inactive, Tau ThT inhib 15.8µM, Tau fluor counter inactive, KDM4E inh inactive and Tau FP inhib inactive.
`CC1CCN(C(=O)CSc2c(C(C)C)cnc3c2c(=O)n(C)c(=O)n3C)CC1` gave Tau ThT inhib inactive, Tau fluor counter inactive and Tau FP inhib inactive.
`COc1ccccc1-c1c(-c2ccc(O)cc2O)n[nH]c1C(F)(F)F` gave RGS12 GoLoco inh inactive, Tau ThT inhib inactive, Tau fluor counter 8.9µM[quencher], KDM4E inh inactive and Tau FP inhib inactive.
For Cc1ccc2c(c1)N(C(=O)N1CCC(C(=O)NCCc3ccc(Cl)cc3)CC1)CC(C)O2 (centres undefined) the results were Tau ThT inhib inactive, Tau fluor counter 7.94µM[quencher] and Tau FP inhib inactive.
`Nc1nnc(Cc2c[nH]c3ccccc23)s1` gave RGS12 GoLoco inh inactive, Tau ThT inhib inconclusive, Tau fluor counter inactive, KDM4E inh inactive and Tau FP inhib inactive.
Cc1cccc(OCCSc2nc3ccc(NC(=O)c4cccs4)cc3s2)c1 was read as Tau ThT inhib inactive, Tau fluor counter inconclusive and Tau FP inhib 7.1µM.
Screening O=[N+]([O-])c1ccc(/C=N/Nc2ccc3ccccc3c2)o1 returned RGS12 GoLoco inh inactive, Tau ThT inhib 3.16µM, Tau fluor counter 3.55µM[quencher], KDM4E inh inactive and Tau FP inhib inconclusive.
For O=C1c2cccc3cccc(c23)N1Cc1ccc(F)cc1 the results were RGS12 GoLoco inh inactive, Tau ThT inhib inactive, Tau fluor counter inactive, KDM4E inh inactive and Tau FP inhib inactive.
COC(=O)c1sc2nc(C)c([N+](=O)[O-])c(C)c2c1N was read as RGS12 GoLoco inh inactive, Tau ThT inhib 3.2µM, Tau fluor counter inactive, KDM4E inh inactive and Tau FP inhib inactive.
Screening CC[n+]1c(/C=C/C=C/N(C(C)=O)c2ccccc2)sc2ccccc21 returned RGS12 GoLoco inh inactive, Tau ThT inhib 11.2µM, Tau fluor counter 8.91µM[fluorescent], KDM4E inh inactive and Tau FP inhib inconclusive.
For O=C(O)c1ccccc1-c1ccc(/C=C/c2cc(C(F)(F)F)[nH]c(=O)n2)o1 the results were RGS12 GoLoco inh inactive, Tau ThT inhib inactive, Tau fluor counter inactive, KDM4E inh inconclusive and Tau FP inhib inactive.
COC(=O)CCCC1=CC2=C(c3ccccc3)C(=O)C(C)(OC(=O)C3CCCC3)C(=O)C2=CN1CC(C)C (centres undefined) was read as RGS12 GoLoco inh inactive[14.2 µM], Tau ThT inhib inconclusive, Tau fluor counter inactive[11.6 µM], KDM4E inh 18µM! and Tau FP inhib inactive[11.6 µM].
For CCOC(=O)N1CCN(C(=O)Nc2sc3nc4n(c(=O)c3c2C)CCC(C)CC4)CC1 (centres undefined) the results were RGS12 GoLoco inh inactive, Tau ThT inhib inconclusive, Tau fluor counter inactive, KDM4E inh inactive and Tau FP inhib inactive.
Screening CCOC(=O)c1c(C)c(C)n(Cc2cccc(OC)c2OC)c1C returned RGS12 GoLoco inh inactive, Tau ThT inhib 25µM, Tau fluor counter inactive, KDM4E inh inactive and Tau FP inhib inconclusive.
CCOc1ccc(CCNC(=O)CSCc2nc(-c3cccc(C)c3)oc2C)cc1OCC was read as Tau ThT inhib inactive, Tau fluor counter inactive and Tau FP inhib inactive.
COc1cccc(CNC(=O)c2ccc(CSc3nc4ccncc4n3Cc3cccc(C)c3)cc2)c1 was read as Tau ThT inhib inactive, Tau fluor counter inactive and Tau FP inhib inactive.
`COc1ccc(/C=C2\S/C(=N/S(=O)(=O)c3cccs3)NC2=O)cc1` gave RGS12 GoLoco inh inactive, Tau ThT inhib inactive, Tau fluor counter inactive, KDM4E inh inactive and Tau FP inhib inactive.
CCc1ccc(C(=O)CSC2=C(C#N)C(c3ccco3)C(C(C)=O)=C(C)N2)cc1 (centres undefined) was read as RGS12 GoLoco inh inactive, Tau ThT inhib inconclusive, Tau fluor counter inconclusive, KDM4E inh inactive and Tau FP inhib inactive.
Cc1nc2cc(-c3ccsc3-n3c(C)ccc3C)[nH]n2c(=O)c1Cl was read as RGS12 GoLoco inh inactive, Tau ThT inhib 14µM, Tau fluor counter inconclusive, KDM4E inh inconclusive and Tau FP inhib inconclusive.
O=[N+]([O-])c1cc(F)c2cccnc2c1O was read as RGS12 GoLoco inh inactive, Tau ThT inhib 7.9µM, Tau fluor counter inactive, KDM4E inh inactive and Tau FP inhib inconclusive.
`COc1cccc(/C=N/NC(=O)CNC(=O)c2ccc3c(c2)OCCO3)c1O` gave RGS12 GoLoco inh inactive, Tau ThT inhib inconclusive, Tau fluor counter inactive, KDM4E inh inactive and Tau FP inhib inactive.
